This passage reports Potency and outcome results from PubChem BioAssay (Tox21).

Several values for one entry are separate records, joined by “and”; a condition that tells them apart may be missing. Equal values may be shown once. Results filed as inconclusive are left out. Some structures have more than one record in an assay (separate samples or runs), and their calls can disagree. Activity calls are given as the source filed them. Unless noted, the call rests on the fitted dose curve; in most records, active means well fitted curve in the direction sought with a large enough effect in the repeat runs; inconclusive means weak or mixed curves; inactive means no such curve, though single readings can be large; an effect the other way counts as inactive or inconclusive.

Assay [1] in a line: A CellTox Green Cytotoxicity Assay to monitor cytotoxicity in HepG2 cells - 0 hour (AID 1224882). Further: nearly all actives have a fitted effect of over 35% in size. The procedure, abridged:
(§1)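 Fluorescent DNA-binding dye, 600 HepG2 cells/well, 5 h preincubation then compound in DMSO; same plates read at 0–40 h, 37 C.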

Assay [2] is described as follows: A CellTox Green Cytotoxicity Assay to monitor cytotoxicity in HepG2 cells - 32 hour (AID 1224883). Further: nearly all actives have a fitted effect of over 50% in size. Further: potency means the concentration at half of the fitted maximal effect. The procedure, abridged:
as §1

A short description of assay [3]: A CellTox Green Cytotoxicity Assay to monitor cytotoxicity in HEK293 cells - 8 hour (AID 1224884). Further: nearly all actives have a fitted effect of over 35% in size. The procedure, abridged: (§2)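 Homogeneous no-lysis format: HEK293 cell suspension mixed with CellTox Green reagent, seeded, incubated 5 h at 37 C/5% CO2, then dosed by pintool with compound in DMSO.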
Assay [4] in a line: qHTS RealTime-Glo MT Cell Viability Assay in HepG2 cells - 16 hour (AID 1224885). Further: nearly all actives have a fitted effect of over 50% in size. Further: potency means the concentration at half of the fitted maximal effect. The procedure, abridged: (§3)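 Viability was tracked continuously by NanoLuc luminescence from prosubstrate reduced by living HepG2 cells, at successive time points over 40 h of compound exposure. Cells with reagent were preincubated 5 h at 37 °C before compound addition.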
A general note: Quantitative high-throughput screening tests each substance at several concentrations.

Assay [5] is described as follows: qHTS RealTime-Glo MT Cell Viability Assay in HEK293 cells - 24 hour (AID 1224886). Further: nearly all actives have a fitted effect of over 50% in size. Further: potency means the concentration at half of the fitted maximal effect. The procedure, abridged:
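Viability tracked continuously by luminescence as live cells reduce a prosubstrate for NanoLuc; HEK293 cells preincubated 5 h, compound-treated at 37 C, and read at 0, 8, 16, 24, 32 and 40 h.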

Assay [6] in a line: qHTS RealTime-Glo MT Cell Viability Assay in HEK293 cells - 8 hour (AID 1224887). Further: top concentration of the series differs between compounds; nearly all actives have a fitted effect of over 50% in size. The procedure, abridged:
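Measured as luminescence from the same continuously cultured HEK293 wells at successive time points (0, 8, 16, 24, 32, 40 h) after compound addition. Reagent present from seeding; dosing at 5 h; incubation 37 C.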

Assay [7] in a line: A CellTox Green Cytotoxicity Assay to monitor cytotoxicity in HEK293 cells - 16 hour (AID 1224888). Further: nearly all actives have a fitted effect of over 35% in size. The procedure, abridged:
as §2

A short description of assay [8]: qHTS RealTime-Glo MT Cell Viability Assay in HepG2 cells - 0 hour (AID 1224889). Further: nearly all actives have a fitted effect of over 50% in size. Further: potency means the concentration at half of the fitted maximal effect. The procedure, abridged: as §3
Assay [9] in a line: A CellTox Green Cytotoxicity Assay to monitor cytotoxicity in HepG2 cells - 8 hour (AID 1224890). Further: nearly all actives have a fitted effect of over 45% in size. The procedure, abridged:
as §1

The nature of assay [10]: qHTS assay to identify small molecule antagonists of the androgen receptor (AR) signaling pathway using the MDA cell line in the presence of 0.5 nM R1881 - cell viability counter screen (AID 1259242). Further: nearly all actives have a fitted effect of over 45% in size. Further: potency means the concentration at half of the fitted maximal effect. The procedure, abridged: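 Human breast carcinoma MDA-kb2 cells, cultured without CO2, receive compounds alongside 0.5 nM (final) R1881 agonist. After 16 hr at 37C, viability is taken as live-cell protease signal.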

Assay [11] in a line: qHTS assay to identify small molecule phospholipidosis (PLD) inducers (AID 1259344; active means well fitted curve in the direction sought with a large enough effect; an effect the other way counts as inactive or inconclusive). The procedure, abridged: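 Read-out is LipidTOX Red fluorescence (ex 595/em 615) imaged in HepG2 cells after 24 h compound exposure at 37 C, with Hoechst nuclear counterstain (ex 352/em 461) allowing per-cell normalisation.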
Assay [12] is described as follows: qHTS assay to identify small molecule HDAC inhibitors (AID 1259364).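 Further: wild-type HCT-116 cells with endogenous class I/II HDAC activity; top concentration of the series differs between compounds; nearly all actives have a fitted effect of over 45% in size.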 The procedure, abridged: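 After a 2 hr compound incubation (37C, 5% CO2), HCT-116 cells seeded at 1,500/well the day before received HDAC-Glo reagent; signal read as luminescence after 30 min at room temperature.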
The nature of assay [13]: qHTS assay to identify small molecule HDAC inhibitors - cell viability counter screen (AID 1259365). Further: nearly all actives have a fitted effect of over 50% in size. Further: potency means the concentration at half of the fitted maximal effect. The procedure, abridged: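 CellTiter-Glo luminescence (30 min, room temperature) reported viability after a 2 h compound exposure at 37 C. Cells: wild-type HCT-116, 1,500 per well, seeded the night before.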
Assay [14] is described as follows: qHTS assay to identify small molecule agonists of the sonic hedgehog signaling (Shh) pathway - cell viability counter screen (AID 1259366). Further: nearly all actives have a fitted effect of over 50% in size. Further: potency means the concentration at half of the fitted maximal effect. The procedure, abridged:
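Cytotoxicity counter screen: CellTiter-Fluor reagent added after 23 h compound exposure, then 1 h at 37C and fluorescence read. Cells were 3T3 Gli1-Luc, seeded 2,000 per well and dosed 4 h post-plating.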

Assay [15] in a line: qHTS assay to identify small molecule antagonists of the sonic hedgehog signaling (Shh) pathway - cell viability counter screen (AID 1259367). Further: nearly all actives have a fitted effect of over 55% in size. Further: potency means the concentration at half of the fitted maximal effect. The procedure, abridged:
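Fluorescence read-out (CellTiter-Fluor, 1 hr at 37C) taken after 23 hr compound treatment of 3T3 Gli1-Luc cells stimulated with conditioned medium. Cells were seeded at 2,000 per well and pre-incubated 4 hr.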

The nature of assay [16]: qHTS assay to identify small molecule agonists of the sonic hedgehog signaling (Shh) pathway (AID 1259368; calls by dose curve;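 further: NIH/3T3-derived 3T3Gli1-Luc cells carrying a stable Gli1-driven firefly luciferase reporter; series mostly up to about 92 µM; nearly all actives have a fitted effect of over 15% in size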). The procedure, abridged:
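Stable NIH/3T3 Gli1-Luc reporter clone; 24 hr cpd exposure after a 4 hr settling period; luminescence endpoint.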

Assay [17] is described as follows: qHTS assay to identify small molecule antagonists of the sonic hedgehog signaling (Shh) pathway (AID 1259369; calls by dose curve; further: nearly all actives have a fitted effect of over 45% in size; further: potency means the concentration at half of the fitted maximal effect). The procedure, abridged: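 Gli1 transcriptional reporter (firefly Luc) in NIH/3T3 background, conditioned-medium activated. 24hr exposure, luminescence endpoint.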
Assay [18] addresses Androgen receptor (Homo sapiens) (UniProt P10275). The assay can be described thus: qHTS assay to identify small molecule antagonists of the androgen receptor (AR) signaling pathway using the MDA cell line in the presence of 0.5 nM R1881 (AID 1259243). Further: nearly all actives have a fitted effect of over 50% in size. The procedure, abridged:
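Cells: MDA-kb2 (MMTV-luc). Stimulus: 0.5 nM R1881. Time: 16 hr, 37C, no CO2. Detection: ONE-Glo luminescence after 30 min at RT.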

In assay [19] the target is Estrogen receptor (Homo sapiens) (UniProt P03372). The experiment in a line: qHTS assay to identify small molecule antagonists of the estrogen receptor alpha (ER-alpha) signaling pathway using the BG1 cell line in the presence of 0.1 nM 17-beta-estradiol (AID 1259244). Further: nearly all actives have a fitted effect of over 50% in size. Further: potency means the concentration at half of the fitted maximal effect. The procedure, abridged: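 Seeding of stripped-serum-adapted VM7Luc4E2 cells, 24 h attachment, compound transfer, then 0.1 nM final 17beta-estradiol; after 22 h incubation, ONE-Glo reagent and luminescence reading.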

A short description of assay [20]: qHTS assay to identify small molecule antagonists of the estrogen receptor alpha (ER-alpha) signaling pathway using the BG1 cell line in the presence of 0.1 nM 17-beta-estradiol - cell viability counter screen (AID 1259241). Further: nearly all actives have a fitted effect of over 40% in size. Further: potency means the concentration at half of the fitted maximal effect. The procedure, abridged: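 Cytotoxicity counter-screen: live-cell protease activity measured by fluorescence (30 min reagent step) in the same wells. Cells were VM7Luc4E2 with endogenous ER-alpha and ERE-driven luciferase, treated 22 hr at 37C alongside 0.1 nM 17beta-estradiol final.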

Estrogen receptor (Homo sapiens), sequence (P03372 whole entry, looked up): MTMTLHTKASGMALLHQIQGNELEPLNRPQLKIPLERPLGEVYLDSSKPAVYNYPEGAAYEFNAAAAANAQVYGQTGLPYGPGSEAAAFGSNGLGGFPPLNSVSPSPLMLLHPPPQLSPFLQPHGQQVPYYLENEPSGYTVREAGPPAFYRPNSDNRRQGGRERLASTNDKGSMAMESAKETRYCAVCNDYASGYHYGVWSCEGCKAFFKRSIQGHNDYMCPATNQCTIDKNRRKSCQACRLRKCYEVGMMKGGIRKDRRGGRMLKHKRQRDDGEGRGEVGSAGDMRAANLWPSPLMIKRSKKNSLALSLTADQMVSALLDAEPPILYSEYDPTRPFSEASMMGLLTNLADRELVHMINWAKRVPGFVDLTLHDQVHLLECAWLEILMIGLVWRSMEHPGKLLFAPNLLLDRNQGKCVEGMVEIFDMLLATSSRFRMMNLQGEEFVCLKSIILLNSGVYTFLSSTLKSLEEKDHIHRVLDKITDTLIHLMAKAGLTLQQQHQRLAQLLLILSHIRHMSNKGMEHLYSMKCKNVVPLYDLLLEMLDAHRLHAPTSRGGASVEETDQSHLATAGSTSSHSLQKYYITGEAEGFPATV
Androgen receptor (Homo sapiens), sequence (P10275 whole entry, looked up): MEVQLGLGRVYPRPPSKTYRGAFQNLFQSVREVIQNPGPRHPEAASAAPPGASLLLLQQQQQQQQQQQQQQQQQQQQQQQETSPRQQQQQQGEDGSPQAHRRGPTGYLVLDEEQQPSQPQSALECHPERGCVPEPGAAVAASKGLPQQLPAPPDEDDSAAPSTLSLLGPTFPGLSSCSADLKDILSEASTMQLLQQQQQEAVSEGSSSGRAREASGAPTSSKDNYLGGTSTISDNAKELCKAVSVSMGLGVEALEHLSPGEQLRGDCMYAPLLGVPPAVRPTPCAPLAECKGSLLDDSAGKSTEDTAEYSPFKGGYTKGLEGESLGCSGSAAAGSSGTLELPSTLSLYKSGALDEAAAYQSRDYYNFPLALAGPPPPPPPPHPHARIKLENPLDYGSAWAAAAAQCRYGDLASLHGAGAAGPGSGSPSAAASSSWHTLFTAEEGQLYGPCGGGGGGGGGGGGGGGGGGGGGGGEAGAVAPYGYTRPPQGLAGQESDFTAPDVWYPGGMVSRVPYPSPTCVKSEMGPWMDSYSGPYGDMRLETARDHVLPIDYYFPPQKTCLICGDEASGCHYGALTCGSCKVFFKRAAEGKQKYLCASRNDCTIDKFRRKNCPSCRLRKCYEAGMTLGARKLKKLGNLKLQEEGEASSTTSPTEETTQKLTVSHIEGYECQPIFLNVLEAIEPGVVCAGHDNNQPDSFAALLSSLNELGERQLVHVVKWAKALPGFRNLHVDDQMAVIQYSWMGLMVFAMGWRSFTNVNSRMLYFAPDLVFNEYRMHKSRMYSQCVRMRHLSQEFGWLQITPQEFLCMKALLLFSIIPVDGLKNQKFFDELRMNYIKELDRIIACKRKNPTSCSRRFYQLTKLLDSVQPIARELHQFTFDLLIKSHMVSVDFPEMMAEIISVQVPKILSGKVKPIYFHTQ

Regarding `Cn1c(=O)c2c(ncn2C)n(C)c1=O`, the Potency result in assay [1], in [2], in [3], in assay [4], in assay [5] and in [6] was “inactive” each time. The Potency result in [7], in assay [8], in [9], in [10], in [11] and in assay [12] was “inactive” throughout. Also, the Potency entry in assay [13] and in assay [14] was “inactive” each time. Besides, the Potency in assay [15] is 55.1 µM (active) and inactive; in [17], 17.4 µM (active) and inactive. Also, the outcome in assay [16] was inactive.
Regarding `COc1cccc(O)c1O`, the Potency entry in [1], in assay [2], in [3], in [4], in assay [7] and in assay [8] was “inactive” in each case. Also, the Potency entry in [9], in assay [10], in assay [18], in assay [19], in [12] and in [13] was “inactive” throughout. In addition, the Potency in assay [14] is 63.5 µM (active); in assay [15] it was 56.6 µM (active); in assay [17], 8.97 µM (active). In assay [16], the call was inactive.
As to `COc1ccc(OC(F)(F)F)cc1CN[C@H]1CCCN[C@H]1c1ccccc1`, the Potency result in assay [1], in assay [12] and in assay [13] was “inactive” throughout. Besides, the Potency in [2] is 49 µM (active); in assay [4] it was 54.9 µM (active); in [5], 43.6 µM (active); in assay [10] it was 48.6 µM (active); in assay [14], 48.6 µM (active); in assay [15], 61.1 µM (active). Moreover, the Potency in assay [17] is 10.9 µM (active). In addition, the result in assay [16] was inactive.
`Nc1ccc(O)c([N+](=O)[O-])c1`: the Potency entry in assay [1], in assay [2], in assay [3], in [4], in assay [6] and in [7] was “inactive” in each case. In addition, the Potency result in [9], in assay [11] and in [13] was “inactive” in each case. The Potency is 43.3 µM (active) in assay [14], 30.6 µM (active) in [15] and 13.5 µM (active) in [17]. Besides, the result in [16] was inactive.
For the compound `O=S1(=O)OC(c2ccc(O)cc2)(c2ccc(O)cc2)c2ccccc21`, the Potency entry in assay [2], in assay [3], in assay [5], in assay [6], in assay [7] and in assay [9] was “inactive” throughout. The Potency result in assay [11], in assay [12] and in [13] was “inactive” throughout. Besides, the Potency was 49 µM (active) and inactive in assay [4]; 49 µM (active) in [8]; 30.6 µM (active) and 21.7 µM (active) and 8.41 µM (active) in assay [20]; 27.3 µM (active) and 19.3 µM (active) and 10.6 µM (active) in assay [10]; 61.1 µM (active) and inactive in [19]; 27.3 µM (active) and 11.9 µM (active) in assay [14]. Besides, the Potency is 21.7 µM (active) and 24.3 µM (active) and 11.9 µM (active) in [15]; 27.3 µM (active) and inactive in assay [17]. Moreover, the call in [16] was inactive.
As to `CC12CCC(CC1)C(C)(C)O2`, the Potency result in assay [2], in [3], in assay [4], in assay [5], in [6] and in assay [7] was “inactive” each time. The Potency result in assay [8], in [9], in [20], in [10], in assay [19] and in [11] was “inactive” in each case. For the same compound, the Potency entry in assay [12], in assay [13], in assay [14], in assay [15] and in assay [17] was “inactive” throughout. Besides, in assay [16], the compound was called inactive.
`Cc1c(C(=O)O)c(O)cc2c1C(=O)c1c(O)c([C@@H]3O[C@H](CO)[C@@H](O)[C@H](O)[C@H]3O)c(O)c(O)c1C2=O`: the Potency entry in [2], in assay [3], in assay [4], in [5], in assay [6] and in assay [7] was “inactive” throughout. Moreover, the Potency entry in assay [8], in [9], in [19], in [11], in [12] and in [17] was “inactive” throughout. The Potency is 33.5 µM (active) and 21.7 µM (active) in assay [20]; 37.6 µM (active) and 27.3 µM (active) in assay [10]; 27.3 µM (active) and inactive in assay [13]; 26.6 µM (active) and 27.3 µM (active) in assay [14]; 29.9 µM (active) and 27.3 µM (active) in assay [15]. Also, the compound was called inactive in assay [16].
